Test [1] in a line: NCI Yeast Anticancer Drug Screen. Data for the rad50 strain (AID 155).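 Further: 0% = growth of vehicle-only cultures of the same strain.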 As to conditions: S. cerevisiae rad50 strain growth inhibition; at 50.0 µM; active compounds read high. In short, it runs like this:
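Inhibition values express reduced yeast growth in compound-treated cultures relative to vehicle-treated controls.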

Test [2] is described as follows: NCI Yeast Anticancer Drug Screen. Data for the mec2-1 strain (AID 157). The conditions noted are these: S. cerevisiae mec2-1 strain, at 50.0 µM, active compounds read high. In short, it runs like this: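 Compounds were applied to mec2-1 yeast cells. Their growth was then compared with that of vehicle-treated cultures to give growth inhibition.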
The nature of test [3]: NCI Yeast Anticancer Drug Screen. Data for the sgs1 mgt1 strain (AID 161).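 Further: 0% = growth of cultures given vehicle only.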 As to conditions: S. cerevisiae sgs1 mgt1 strain, at 50.0 µM, active compounds read high. In short, it runs like this:
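Percent growth inhibition was derived by comparing compound-exposed mutant yeast with vehicle-exposed cultures. The strain carries alterations in DNA damage repair.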

Test [4] is described as follows: NCI Yeast Anticancer Drug Screen. Data for the cln2 rad14 strain (AID 165).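 Further: 0% = growth equal to vehicle treated cultures.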 The conditions noted are these: S. cerevisiae cln2 rad14 strain, at 50.0 µM, active compounds read high. In short, it runs like this: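 Strain: cln2 rad14 yeast, altered in cell cycle control and DNA damage repair. Read-out: growth inhibition vs vehicle.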
Test [5] in a line: NCI Yeast Anticancer Drug Screen. Data for the bub3 strain (AID 167). As to conditions: S. cerevisiae bub3 mutant strain, at 50.0 µM, active compounds read high. In short, it runs like this: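 Steps: expose the mutant yeast strain to compound; grow alongside vehicle-treated cultures; measure growth; express inhibition against the vehicle cultures.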
Test [6] in a line: NCI Yeast Anticancer Drug Screen. Data for the mlh1 rad18 strain (AID 175). The conditions noted are these: S. cerevisiae mlh1 rad18 strain growth inhibition; at 50.0 µM; active compounds read high. In short, it runs like this: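 A repair-deficient yeast strain is exposed to test compound, and growth is scored relative to vehicle-treated controls.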

SMILES strings stand for the structures. This is part of a sample that, as a whole, favours compounds with a hit. Of some 79,000 tested, about 15% had one in any assay. Unmarked numbers belong to inactive results. The source made the active and inactive calls. No stated cut-off is given here; in the data, active means growth inhibition above about 70%; inactive means the rest.

`NNC(=O)C(CC(C(=O)NN)C(=O)NN)C(=O)NN`: the growth inhibition in test [1] is 47.5%; in test [2], -1.5%; in test [3], 5.25%; in test [4] it was -22.5%; in test [5] it was 13.9%; in test [6], 29.7%.
As to `CC(C)(C)OC(=O)NC(Cc1ccccc1)NC(=O)NC(=O)OCc1ccccc1` (stereo not given), the growth inhibition is -25.3% in test [1]; -9.85% in test [2]; -6.45% in test [3]; -0.65% in test [4]; -13.8% in test [5]; -27.1% in test [6].
In the case of `O=C(Nc1cc(Cl)c(Oc2ccc(Cl)cc2)cc1S(=O)(=O)O)Nc1cccc(Cl)c1Cl`, the growth inhibition was 99% (active) in test [1]; 99.5% (active) in test [2]; 99.6% (active) in test [3]; 98.2% (active) in test [4]; 98.7% (active) in test [5]; 99.4% (active) in test [6].
Consider `O=C(OC1CC2CCC23CCC13)c1ccccc1` (stereo not given), for which the growth inhibition in test [1] is -1.35%; in test [2], 6.1%; in test [3], 10.2%; in test [4], -7.6%; in test [5], -37.5%; in test [6], -18.9%.
For `COC(=O)c1nc(N)nc(C(=O)OC)c1C(=O)c1ccc2ccccc2c1`, the growth inhibition was -4.75% in test [1]; -13% in test [2]; 10.8% in test [3]; -2.8% in test [4]; 3.9% in test [5]; 9.4% in test [6].
On to `COC(=O)CCc1onc(Br)c1CCl`, for which the growth inhibition is 17.8% in test [1]; 9.05% in test [2]; -7.55% in test [3]; 0.35% in test [4]; 9.95% in test [5]; 9.5% in test [6].
Consider `COc1ccc2c(c1)C(=O)C1(C2)[C@H](c2ccccc2)C2C(=O)c3cc(OC)ccc3C2[C@H]1c1ccccc1` (stereo not given in full), for which the growth inhibition is -20.4% in test [1]; -3% in test [2]; 11.9% in test [3]; -5.2% in test [4]; 21.1% in test [5]; 9.3% in test [6].
Take `CC1CCC(C(C)C)C(OS(=O)(=O)c2ccccc2)C1` (stereo not given): the growth inhibition in test [1] was 0.1%; in test [2], -26.7%; in test [3], -10.4%; in test [4], 17.3%; in test [5], 11.6%; in test [6], 1.8%.
As for `Cc1ccc(N(C(=O)CC(=O)N/N=C/c2ccccc2O)C(=O)c2ccccc2)cc1`, the growth inhibition is -6.55% in test [1]; -16.8% in test [2]; -2.05% in test [3]; 8.2% in test [4]; -27.1% in test [5]; -10.8% in test [6].
Take `NCC(N)C(O)C(O)C(O)CO` (stereo not given): the growth inhibition was 5.65% in test [1]; -2.25% in test [2]; -2.85% in test [3]; -43.1% in test [4]; -16.4% in test [5]; 2.7% in test [6].
For the compound `COc1ccc(/C=[N+](\[O-])c2ccccc2)cc1` (tested in a mixture with another compound), the growth inhibition is -2% in test [1]; 8.2% in test [2]; 4.1% in test [3]; 0.4% in test [4]; -10.8% in test [5]; 8.35% in test [6].
For the compound `COC(=O)c1cccc(Cl)n1`, the growth inhibition in test [1] is 4.7%; in test [2] it was -16.8%; in test [3] it was -6.95%; in test [4], 1.05%; in test [5], 10.4%; in test [6] it was 7.85%.
With `CCN(CC)CCCNc1ccnc2c(N)cccc12`, the growth inhibition in test [1] was 3.1%; in test [2] it was 1.4%; in test [3], 5.65%; in test [4], 9.75%; in test [5], 5.45%; in test [6] it was 6.75%.
Consider `NC(=O)CNC(=O)c1ccc(N)cc1`, for which the growth inhibition in test [1] was 16.8%; in test [2], 7.6%; in test [3], 11.2%; in test [4], 15.6%; in test [5] it was 1.25%; in test [6], 18.4%.
Consider `CCC1=C(CC2NCCc3ccccc32)CC2c3cc(OC)c(OC)cc3CCN2C1` (stereo not given), for which the growth inhibition in test [1] was -9.9%; in test [2] it was -12.1%; in test [3], -14.7%; in test [4], 3.9%; in test [5], -28%; in test [6] it was -11.1%.
Take `N#CCCCCN1CCOCC1`: the growth inhibition in test [1] was 10.3%; in test [2], -7.5%; in test [3], -21.7%; in test [4], 22.1%; in test [5], -8.9%; in test [6], 20.7%.
As for `Cc1ccc2c(c1)CC1(C2=O)[C@H](c2ccccc2)C2C(=O)c3ccc(C)cc3C2[C@H]1c1ccccc1` (stereo not given in full), the growth inhibition was -14.8% in test [1]; 13.5% in test [2]; -0.15% in test [3]; -11.1% in test [4]; 14.6% in test [5]; 9.5% in test [6].
Consider `CCOC(=O)C1=C(O)CSC1=Nc1ccccc1`, for which the growth inhibition in test [1] is -16.3%; in test [2], 5.6%; in test [3], -12.8%; in test [4], -9.3%; in test [5], -1.7%; in test [6], 22.9%.
For the compound `CO/C(Cc1cc(O)cc(O)c1)=N\N`, the growth inhibition is -0.45% in test [1]; 6.3% in test [2]; 1.25% in test [3]; -5.65% in test [4]; 7.85% in test [5]; -4.1% in test [6].
Turning to `COc1cc(/C=C2\N=C(C)N(n3c(-c4ccccc4)nc4ccccc4c3=O)C2=O)cc(OC)c1OC`, the growth inhibition in test [1] was -20.4%; in test [2], 19.6%; in test [3] it was 29.6%; in test [4] it was 2.7%; in test [5] it was 16.2%; in test [6], 7.3%.

These data come from PubChem BioAssay (NCI).
